D3 ag – agonists of human D3 dopamine receptor | P35462 | D3R DiscoveRx beta-arrestin cells, luminescence, 90 min | max activation, % | 410,000 tested, 0.58% active; in the data active means max activation above about 30%
Target sequence (P35462 whole entry, looked up): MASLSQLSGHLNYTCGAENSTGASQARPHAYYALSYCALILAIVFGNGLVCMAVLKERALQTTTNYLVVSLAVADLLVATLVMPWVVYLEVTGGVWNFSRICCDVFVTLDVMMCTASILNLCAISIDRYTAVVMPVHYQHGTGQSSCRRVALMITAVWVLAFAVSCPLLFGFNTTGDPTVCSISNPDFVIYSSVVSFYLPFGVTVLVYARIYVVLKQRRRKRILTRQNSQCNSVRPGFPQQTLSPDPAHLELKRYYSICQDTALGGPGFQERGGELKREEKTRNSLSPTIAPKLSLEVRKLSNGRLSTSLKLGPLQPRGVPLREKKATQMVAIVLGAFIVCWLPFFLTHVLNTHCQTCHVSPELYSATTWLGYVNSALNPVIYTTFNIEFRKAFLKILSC
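Agonist-mode cell screen: cells plated at 1500/well and incubated overnight at 37 °C, then exposed to library compounds for 90 min at 37 °C. Detection reagent was added for 30–60 min at room temperature, and luminescence was read.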
ClpP mod – qHTS Assay for Activators of ClpP; ATP-dependent Clp protease proteolytic subunit (Bacillus subtilis (strain 168)), P80244; purified B. subtilis ClpP, FRET peptide cleavage, 20 min; Potency, µM (titrated, usually from 57.5 µM); 340,000 tested, 1.9% active; active means well fitted falling curve with a large enough effect; inconclusive means small, poorly fitted or top-dose-only effect; inactive means no such curve, though single readings can be large or run the other way; further: the source files actives as falling curves though it sought activators and does not explain the sign; nearly all actives have a fitted effect of over 65% in size
Target sequence (P80244 whole entry, looked up): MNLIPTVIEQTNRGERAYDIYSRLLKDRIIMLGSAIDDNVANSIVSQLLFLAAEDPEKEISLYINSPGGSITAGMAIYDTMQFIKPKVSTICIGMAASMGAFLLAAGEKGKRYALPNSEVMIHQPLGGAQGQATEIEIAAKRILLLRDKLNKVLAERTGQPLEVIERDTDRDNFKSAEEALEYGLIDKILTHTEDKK
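FRET quenching reversal measured ClpP activation: 10 microg/mL B. subtilis ClpP at pH 8 with the FRET-FV decapeptide, read at 430 nm after 320 nm excitation. The 20-min minus 0-min signal was scaled between DMSO/no-enzyme wells and ADEP (5.8 microM final).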
TDP1 cell CPT – DT40-hTDP1 cell growth loss with CPT; chicken DT40 Tdp1-/-;hTDP1 cells + 20 nM CPT, ATP luminescence, 48 h; Potency, µM (series often up to 46.2 µM), most hits filed as inhibitors; 420,000 tested, 12% active; AID 686979; further: nearly all actives have a fitted effect of over 55% in size
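Chicken DT40 Tdp1-/- cells complemented with human TDP1, 400 cells/well, exposed to compounds plus 20 nM camptothecin for at least 48 h at 37 C; viability read as ATP content by CellTiter-Glo luminescence.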
IL-1B inflam inh – blocks inflammasome-driven IL-1 beta release. THP-1 LPS/ATP IL-1B secretion, AlphaLISA, 16 h; active compounds read low. AID 743279. 360,000 tested, 4.7% active. activity change, % at 57.5 µM; in the data active means activity change below about -50%; inconclusive means mostly about -30% to -49%
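THP-1 cells pretreated 1 hr with compounds (up to 57.5 uM final), then stimulated with LPS (250 ng/mL final) plus ATP (1.25 mM final); secreted IL-1B measured by AlphaLISA after 16 hr, decreased signal indicating inhibition.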
D3 antag – D3 dopamine receptor (human) antagonism. max response, negative = inhibition, %. 360,000 tested, 2.5% active. P35462. D3R cells, DiscoveRx beta-arrestin luminescence, antagonist mode; active compounds read low; in the data active means max response below about -50%; inconclusive means no clear call, values can overlap the other calls
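Cells expressing the human receptor were seeded at 1500 cells/well, incubated overnight at 37 degrees C in 5% CO2, then exposed to library compounds with dopamine controls for 90 minutes at 37 degrees C before luminescent detection.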
DT40 TDP1 no CPT – qHTS for Inhibitors of human tyrosyl-DNA phosphodiesterase 1 (TDP1): qHTS in cells in absence of CPT; DT40 Tdp1-/- hTDP1 cells, no CPT, ATP luminescence, 48 h; Potency, µM (top dose mostly 46.2 µM), actives largely listed as inhibitors; 420,000 tested, 15% active; AID 686978, 2013; further: nearly all actives have a fitted effect of over 55% in size
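Stably hTDP1-transfected Tdp1-null chicken DT40 cells were treated with library compounds minus camptothecin and grown for at least 48 hr at 37 °C, after which cellular ATP was quantified by luminescence.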
Of the large screens only hits and unclear results are named; the others gave an inactive call. Hits are enriched below; roughly 21% of the tested compounds scored in any of these assays. Unless noted, the call rests on the fitted dose curve; in most records, active means well fitted inhibition curve with a large enough effect; inconclusive means small, poorly fitted or top-dose-only effect; inactive means flat fitted curve, though single readings scatter.

N#CCCN(C(=O)COC(=O)C1CCN(S(=O)(=O)c2cccs2)CC1)c1ccccc1	none
CNc1ccc(C=C2c3ccccc3-c3ccccc32)cc1	TDP1 cell CPT inconclusive, DT40 TDP1 no CPT 13µM (no result: D3 ag, IL-1B inflam inh, D3 antag)
CN(C)c1ccc(/C=N\NC(=O)c2ccc(Cn3cc(Cl)cn3)cc2)cc1	TDP1 cell CPT inconclusive, D3 antag inconclusive, DT40 TDP1 no CPT 16µM
Cc1nc2cc(NC(=O)c3ccc(N4C(=O)CCC4=O)cc3)ccc2s1	none
CC(=O)c1c(C)[nH]c(C(=O)CSc2nnc(-c3cccs3)n2Cc2ccccc2)c1C	TDP1 cell CPT inconclusive, DT40 TDP1 no CPT inconclusive
CCN(CC)C(=O)c1ccc(CS(=O)(=O)Cc2ccccc2)cc1	none
COCCCNC(=O)C1CCC(Cn2c(=O)c3sccc3n(C)c2=O)CC1 (configuration not stated)	none (no result: IL-1B inflam inh, D3 antag)
CCC1Sc2ccc(S(=O)(=O)Nc3cc(OC)cc(OC)c3)cc2NC1=O (configuration not stated)	TDP1 cell CPT 16µM, DT40 TDP1 no CPT inconclusive
O=C(N/N=C/C(Br)=C\c1ccccc1)c1ccc2nc[nH]c2c1	ClpP mod inconclusive, TDP1 cell CPT 10µM, IL-1B inflam inh -90, DT40 TDP1 no CPT 15µM
CC(C)CCC(CCN1CCCC1)c1ccc2c(c1)OCO2 (configuration not stated)	TDP1 cell CPT inconclusive, IL-1B inflam inh -70, D3 antag inconclusive, DT40 TDP1 no CPT inconclusive (no result: ClpP mod)
COc1ccccc1NC(=O)CSc1nc2c(oc3ccccc32)c(=O)n1-c1ccc(C)cc1	TDP1 cell CPT 18µM, DT40 TDP1 no CPT 8.2µM (no result: IL-1B inflam inh, D3 antag)
CSc1ncnc2c1ncn2CCCN1CCN(Cc2cccc3ccccc23)CC1	TDP1 cell CPT inconclusive, IL-1B inflam inh inconclusive, D3 antag -60.2, DT40 TDP1 no CPT 23.1µM
COc1ccc(C(=O)CSc2nc(C(C)(C)C)nc3ccccc23)cc1	TDP1 cell CPT inconclusive, DT40 TDP1 no CPT 21µM
CCN(CC)CCNC(=O)c1ccc(NC(=O)Cc2ccc(OC)c(S(=O)(=O)N3CCOCC3)c2)cc1	none
COc1ccc(C(=O)NC(=S)NNC(=O)c2ccc(NC(=O)C(C)C)cc2)cc1	TDP1 cell CPT 16.4µM, DT40 TDP1 no CPT 14.6µM
COc1ccc(Cc2c(C)nn(-c3nc(C)c(C(=O)Nc4cccc(C(C)=O)c4)s3)c2C)cc1	TDP1 cell CPT 9.2µM, DT40 TDP1 no CPT 11.6µM (no result: IL-1B inflam inh, D3 antag)
CCCCCCCCN1C(=O)[C@H](CC(=O)NCc2ccccc2)C[C@@]2(C(=O)OC)CCCCC=C12	TDP1 cell CPT 16.4µM, IL-1B inflam inh -82.2, DT40 TDP1 no CPT 14.6µM
Oc1c(C(c2ccccc2F)N2CCN(Cc3ccccc3)CC2)sc2nc(-c3ccco3)nn12 (configuration not stated)	none (no result: IL-1B inflam inh, D3 antag)
CC1CCN(Cc2c(C(=O)N/N=C/c3ccc(C(C)C)cc3)nnn2-c2nonc2N)CC1	TDP1 cell CPT inconclusive, DT40 TDP1 no CPT inconclusive
O=C(NC1CC2CCC(C1)N2Cc1ccccc1)c1ccccc1Br (configuration not stated)	D3 antag -78.9
COc1ccc(C)cc1NC(=O)Cn1c(=O)nc(-c2ccccc2F)c2cc(Cl)ccc21	none (no result: IL-1B inflam inh, D3 antag)
COc1ccc(-c2cc3ccccc3n2CC(O)CN2CCCCC2)cc1 (configuration not stated)	D3 antag -87.2
O=[N+]([O-])c1cc([N+](=O)[O-])c2c(=Nc3ccccc3)n(-c3ccccc3)n(O)c2c1	TDP1 cell CPT 3.3µM, D3 antag inconclusive, DT40 TDP1 no CPT 10µM (no result: ClpP mod)
Cc1ccc2c(c1)c(=O)c1ccccc1n2CCCC(=O)Nc1ccc(F)cc1F	DT40 TDP1 no CPT inconclusive (no result: IL-1B inflam inh, D3 antag)
CC(Oc1ccc(Cl)cc1Cl)C(=O)Nc1ncccn1 (configuration not stated)	none
CC(=O)c1cccc(NC(=O)c2sc(Cl)nc2C)c1	IL-1B inflam inh -53.6
O=C(COc1ccccc1O)NCCN1CCOCC1	none (no result: ClpP mod)
Cc1ccc(-c2nc(SCC(=O)NCC3CCCO3)c(-c3ccc(Cl)cc3)[nH]2)cc1 (configuration not stated)	TDP1 cell CPT inconclusive, IL-1B inflam inh inconclusive, D3 antag inconclusive, DT40 TDP1 no CPT 21µM
COc1ccc(-c2cc(C(=O)Nc3ccc(NC(C)=O)cc3)[nH]n2)c(C)c1	TDP1 cell CPT inconclusive
Cc1ccc(S(=O)(=O)N2CCN(C(=O)COC(=O)CCOc3ccccc3C)CC2)c(C)c1	none
CNc1ccc(/C=C/c2ccnc3ccccc23)cc1	TDP1 cell CPT 11µM, DT40 TDP1 no CPT 16µM (no result: D3 ag, IL-1B inflam inh, D3 antag)
CCOC(=O)c1ccccc1NC1c2ccccc2C(=O)N1c1ccc(C)cn1 (configuration not stated)	ClpP mod inconclusive, TDP1 cell CPT inconclusive, DT40 TDP1 no CPT 18µM
CCOC(=O)C1(Cc2cccc(Cl)c2)CCCN(C(=O)c2ccc(COC)s2)C1 (configuration not stated)	TDP1 cell CPT 23.1µM, IL-1B inflam inh inconclusive, DT40 TDP1 no CPT 20.6µM
CCC(=O)N1CCC1(C)C(=O)Nc1cccc(OC)c1 (configuration not stated)	none
O=C(Nc1cccc(-c2cn3ccccc3n2)c1)c1ccccc1	TDP1 cell CPT inconclusive, IL-1B inflam inh -68, DT40 TDP1 no CPT inconclusive
CC(C)c1ccc(S(=O)(=O)c2nnn3c2nc(N2CCN(C)CC2)c2sccc23)cc1	TDP1 cell CPT 16µM, DT40 TDP1 no CPT inconclusive (no result: IL-1B inflam inh, D3 antag)
CN(CCc1ccccc1)C(=O)c1ccc(NC(=O)Cc2ccc(NC(=O)C3CCCN(C(=O)C4CCCC4)C3)cc2)cc1 (configuration not stated)	TDP1 cell CPT inconclusive, DT40 TDP1 no CPT inconclusive
CN(C)S(=O)(=O)c1cccc(NC(=O)c2ccncc2)c1	DT40 TDP1 no CPT inconclusive
Cc1cnc(NC(=O)c2c(-c3ccccc3)noc2C)s1	none
COC(=O)NCC(c1ccc2c(c1)OCO2)N1CCN(c2ccccc2)CC1 (configuration not stated)	TDP1 cell CPT inconclusive
Cc1ccc(CNC(=O)c2ccc(S(=O)(=O)Nc3c(C)n(C)n(-c4ccccc4)c3=O)cc2)cc1	TDP1 cell CPT inconclusive, DT40 TDP1 no CPT 21µM (no result: ClpP mod)
Cc1cc(C)nc(SCc2cc(=O)c(OC(=O)c3cccc([N+](=O)[O-])c3)co2)n1	D3 ag 111
O=C1C=C(Nc2ccc(O)cc2)C(=O)c2ccccc21	TDP1 cell CPT 15µM, DT40 TDP1 no CPT 13µM (no result: ClpP mod)
CCOC(OCC)c1cn(Cc2ccc(C(=O)c3ccccc3)cc2)nn1	TDP1 cell CPT 23µM, DT40 TDP1 no CPT 23µM
COc1ccc(C2CC(c3ccccc3O)=NN2C(=O)c2ccccc2)cc1OC (configuration not stated)	TDP1 cell CPT inconclusive
COc1ccc(Cl)cc1-c1cc(C(=O)Nc2ccc(Br)cc2)[nH]n1	TDP1 cell CPT inconclusive, IL-1B inflam inh inconclusive, D3 antag -76, DT40 TDP1 no CPT inconclusive
CCOC(=O)CNC(=S)N(Cc1ccccc1)Cc1cccs1	none
CC1(C(=O)Nc2nccs2)CCN1C(=O)CC(c1ccccc1)c1ccccc1 (configuration not stated)	TDP1 cell CPT 16µM, DT40 TDP1 no CPT 21µM
COc1ccc(-n2c(=O)c3ccc(C(=O)NCc4ccc(C)cc4)cc3n(CC(=O)Nc3ccc(F)cc3)c2=O)cc1	none (no result: IL-1B inflam inh, D3 antag)
